Assay outcomes: PubChem, several laboratories
An excerpt weighted towards active compounds, which were near 8.9% of everything screened.
WNV protease inh – inhibitors of WNV NS2B-NS3 protease, primary screen, biochemical, fluorogenic substrate | AID 577, 2007 | 0.18% of 65,000 active | fluorogenic substrate Ex360/Em465; active compounds read low | z-score (concentration not given with the values) | Genome polyprotein (West Nile virus), P06935; in the data active = z-score below about -3
Htt clearance – clearance of mutant huntingtin inclusions, primary screen, imaging, HeLa Exon1htt(103Q)mCFP, confocal imaging. aggregate imaging; zero = plate's median compound well. inhibition, % at 1.5 µM. 0.42% of 47,000 active;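 active = inhibition of aggregate fluorescence above about 70%, also judged a hit by eye on the cell image, limit read from the data, passing the limit was not always enough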;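 also: cells exposed to compound for three days before fixation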
M1 antag – antagonists of rat M1 muscarinic receptor; Muscarinic acetylcholine receptor M1 (Rattus norvegicus), P08482; CHO-M1 cells, Fluo-4 calcium, ACh EC80 antagonist mode; active compounds read low; B-score at 10 µM; 3.4% of 64,000 active; AID 628, 2007;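 active = calcium fluorescence response, raw or row-and-column corrected B-score, differing from the plate sample mean either way at a set confidence level, mostly lower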
M1 ag – M1 muscarinic receptor agonists, primary screen, CHO-M1 cells, Fluo-4 calcium, agonist mode; Fluo-4 calcium fluorescence; active compounds read high; B-score at 10 µM; 3% of 64,000 active; AID 626, 2007;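 active = fluorescence rise, raw or as B-score row- and column-corrected plate score, outside the 99.7% band of its plate's samples, either direction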
D1 allo mod – D1 CRE-luciferase signal change, two-sided – cell-based, HEK293 D1, dopamine EC30, D1 allosteric modulator project, primary screen. D(1A) dopamine receptor (Homo sapiens), P21728. dopamine EC30 potentiation; actives deviate in either direction. B-score at 10 µM. 5.9% of 58,000 active. AID 641, 2007;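 active = luminescence count or its row- and column-corrected plate score outside the 99.7% band of the plate's sample wells, on either side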
Target sequence (P21728 whole entry, looked up): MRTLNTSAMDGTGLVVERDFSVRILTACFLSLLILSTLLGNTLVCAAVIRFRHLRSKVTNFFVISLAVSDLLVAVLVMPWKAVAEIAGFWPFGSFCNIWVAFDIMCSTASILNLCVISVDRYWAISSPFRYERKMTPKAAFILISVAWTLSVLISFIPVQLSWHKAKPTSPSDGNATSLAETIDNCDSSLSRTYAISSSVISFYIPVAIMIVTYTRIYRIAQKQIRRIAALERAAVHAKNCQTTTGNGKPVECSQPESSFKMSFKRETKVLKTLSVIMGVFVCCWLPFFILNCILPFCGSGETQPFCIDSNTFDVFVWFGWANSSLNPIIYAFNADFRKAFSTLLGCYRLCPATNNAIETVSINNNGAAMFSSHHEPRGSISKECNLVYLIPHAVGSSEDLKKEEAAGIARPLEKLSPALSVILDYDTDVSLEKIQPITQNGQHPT
M1 antag conf – rat M1 muscarinic receptor antagonists, confirmation, CHO cells, Fluo-4 calcium, duplicate; shares compounds with M1 antag; ACh EC80 antagonism; active compounds read low; 43% of 1,700 active; AID 677, 2007; calcium response (max-min fluorescence) at 10 µM;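 active = calcium response below the same-plate mean of wells given acetylcholine alone at its 80%-effect dose, minus 3 SD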;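 also: raw fluorescence intensity difference in arbitrary instrument units and not normalized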
mGluR4 antag – human mGluR4 response to M1 antagonist hits, M1 allosteric modulator project, cell-based, antagonist mode, secondary assay 1 | shares compounds with M1 antag | CHO-mGluR4 calcium flux, Fluo-4 fluorescence, glutamate EC80; active compounds read low | fluorescence response (max-min) at 10 µM | 0.9% of 1,700 active | AID 678, 2007;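 active = fluorescence response below the plate's average for near-maximal glutamate wells, less 3 SD of those wells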;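 also: raw unnormalized fluorescence span taken in the window right after glutamate addition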
* marks the source's active call; other numbers are inactive results.

How did CCC(C)c1ccccc1NC(=S)Nc1cccnc1 (stereo not given) do in these assays?
Htt clearance: 24

What do the screens show for `CCN(CC)CCOC(=O)C1(c2ccc(OC)c(OC)c2)CCCC1`?
WNV protease inh: 1; M1 antag: -11*; M1 ag: 0.54; D1 allo mod: -0.52; M1 antag conf: 165*; mGluR4 antag: 195

How did CC1CCc2nc(NC(=O)CN3CCOCC3)sc2C1 (stereo not given) do in these assays?
WNV protease inh: -0.87; Htt clearance: 36; M1 antag: -4*; M1 ag: 0.92; D1 allo mod: -0.045; M1 antag conf: 666; mGluR4 antag: 198

What do the screens show for `O=C1NC(=O)C2(COC3(CCCC3)OC2)S1`?
WNV protease inh: -1.1; Htt clearance: 18; M1 antag: -0.065; M1 ag: -0.81; D1 allo mod: -0.044

Results for O=C1CSC(c2ccccc2F)N1CCN1CCCCC1 (stereo not given) ?
WNV protease inh: 1.3; Htt clearance: -9; M1 antag: -2.8*; M1 ag: -0.034; D1 allo mod: -0.81; M1 antag conf: 481*; mGluR4 antag: 230

How did CCc1ccc2nc(NC3=NCN(CCCN4CCOCC4)CN3)nc(C)c2c1 do in these assays?
WNV protease inh: -1.7; M1 antag: -3.7*; M1 ag: -0.98; D1 allo mod: 0.75; M1 antag conf: 344*; mGluR4 antag: 182

Results for CCOC(=O)N1CCN(CC(O)COCC2=CCC3CC2C3(C)C)CC1 (stereo not given) ?
WNV protease inh: 1.5; M1 antag: -6.3*; M1 ag: -1.8; D1 allo mod: 0.44; M1 antag conf: 456*; mGluR4 antag: 272

How did COc1ccc(NC(=O)c2cnc3sccn3c2=O)cc1OC do in these assays?
WNV protease inh: 0.59; M1 antag: -1.3; M1 ag: 0.23; D1 allo mod: 0.46

What do the screens show for `CCCCNS(=O)(=O)c1ccc2nc(SCC(=O)c3ccccc3OC)[nH]c2c1`?
Htt clearance: 49

What do the screens show for `O=C(CCNS(=O)(=O)c1cccc2nsnc12)N1CCc2ccccc21`?
WNV protease inh: 1.3; M1 antag: 0.21; M1 ag: -0.37

Results for CCOC(=O)c1nn(-c2ccc(C)c(C)c2)c(=O)c2c(N)scc12 ?
Htt clearance: -5

How did S=c1[nH]nc(Cc2ccccc2)n1Cc1ccco1 do in these assays?
WNV protease inh: -0.44; M1 antag: -13*; M1 ag: 0.77; D1 allo mod: 0.037; M1 antag conf: 52*; mGluR4 antag: 240

How did CCn1c(SCC(=O)Nc2c(C)n(C)n(-c3ccccc3)c2=O)nnc1-c1cccc(C)c1 do in these assays?
WNV protease inh: -0.81; M1 antag: -1.9*; M1 ag: 2.5; D1 allo mod: 0.042; M1 antag conf: 575; mGluR4 antag: 196

What do the screens show for `CN1CCc2c(c3c(n2C)CCN(C)[C@@H]3c2cccnc2)[C@H]1c1cccnc1`?
WNV protease inh: -0.71; M1 antag: -3.1*; M1 ag: 0.45; M1 antag conf: 624; mGluR4 antag: 225

What do the screens show for `COc1ccc(C(=O)O)cc1Nc1cc(C)nc2ncnn12`?
WNV protease inh: -0.64; Htt clearance: 20; M1 antag: 0.061; M1 ag: -1.1; D1 allo mod: -0.49

Results for Cn1c(SCc2cc(=O)n3cc(Br)ccc3n2)nnc1C1COc2ccccc2O1 (stereo not given) ?
WNV protease inh: -1.5; M1 antag: -1.5; M1 ag: -0.43; D1 allo mod: -0.95

How did O=C1C2C3CCCC3=C3CCCC3C2C(=O)N1c1cccc(Cl)c1 (stereo not given) do in these assays?
WNV protease inh: -0.01; Htt clearance: -5; M1 antag: 0.18; M1 ag: -0.53; D1 allo mod: -0.28

How did Cc1ccc(SCc2nc(-c3ccccc3)no2)cc1 do in these assays?
WNV protease inh: -1.6; Htt clearance: 14; M1 antag: -0.66; M1 ag: -0.91; D1 allo mod: -0.027

How did CS(=O)(=O)N(CC(=O)N1CCN(c2ccccc2F)CC1)c1cccc(C(F)(F)F)c1 do in these assays?
WNV protease inh: -0.11; Htt clearance: -39; M1 antag: 0.00062; M1 ag: -2.1; D1 allo mod: 1.1

Results for COc1ccc(S(=O)(=O)N(C)c2ccc(OCC(=O)Nc3cc(C)on3)cc2)cc1 ?
WNV protease inh: 2; Htt clearance: 45; M1 antag: -2.8*; M1 ag: -0.64; D1 allo mod: -0.071; M1 antag conf: 604; mGluR4 antag: 218

What do the screens show for `O=C(CSCc1cccc(F)c1)N1CCN(c2ccccc2)CC1`?
WNV protease inh: -0.7; M1 antag: 0.042; M1 ag: 1.3; D1 allo mod: -0.98

What do the screens show for `O=C(N1CCN(CCO)CC1)N1c2ccccc2C=Cc2ccccc21`?
WNV protease inh: -0.66; Htt clearance: -54; M1 antag: -3.2*; M1 ag: 0.0064; D1 allo mod: -0.56; M1 antag conf: 437*; mGluR4 antag: 237

How did CCN(CC)CCNC(=O)c1cc2c(-c3ccc(Cl)cc3)nn(C)c2s1 do in these assays?
WNV protease inh: -0.28; Htt clearance: -104; M1 antag: -2.9*; M1 ag: -0.55; D1 allo mod: -1.2; M1 antag conf: 444; mGluR4 antag: 205

Results for N=c1c(C(=O)NCc2ccco2)cc2c(=O)n3ccccc3nc2n1Cc1ccccc1 ?
WNV protease inh: 0.14; M1 antag: -3*; M1 ag: -0.083; D1 allo mod: -0.076; M1 antag conf: 589*; mGluR4 antag: 206

How did COc1ccc(N2CCN(C(=O)C(C)(C)Oc3ccc(Cl)cc3)CC2)cc1 do in these assays?
WNV protease inh: -2.5; Htt clearance: 38; M1 antag: -0.4; M1 ag: 0.078; D1 allo mod: 0.25

Results for COc1cccc(-c2nc(CS(=O)(=O)CC(=O)Nc3cccc(C)c3C)c(C)o2)c1 ?
WNV protease inh: -0.44; M1 antag: -0.18; M1 ag: -0.055

How did c1coc(Cn2c(SCc3nc4ccccc4[nH]3)nnc2-c2cccs2)c1 do in these assays?
WNV protease inh: 0.26; M1 antag: -2.3*; M1 ag: 0.16; D1 allo mod: 0.74; M1 antag conf: 659; mGluR4 antag: 226

Results for CCCC(=O)C1=C(O)C(C(=O)OC)C(C)(C)CC1=Nc1ccncc1 (stereo not given) ?
WNV protease inh: 0.75; M1 antag: -0.14; M1 ag: 0.31; D1 allo mod: -1.3
